# Screening results deposited in PubChem BioAssay by several laboratories.
# Rpn11 block: Rpn11 (PSMD14) deubiquitinase inhibitors, primary screen, biochemical, fluorescence polarization, uHTS; AID 588493, 2011; human 26S proteasome, Ub4-pepOG fluorescence polarization; 20S core pre-blocked with epoxomicin; inhibition, % at 20 µM; 26S proteasome non-ATPase regulatory subunit 14 (Homo sapiens), O00487; 360,000 compounds, 0.59% hits;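 active = inhibition at 20 µM, scaled to each plate's controls, above about 33%, limit read from the data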
# PP1 counter: PP1-alpha phosphatase inhibitors, primary screen, counter-screen for PP5 inhibitor project, biochemical, fluorescence, OMFP substrate, single point; Serine/threonine-protein phosphatase PP1-alpha catalytic subunit (Homo sapiens), P62136; purified PP1alpha; inhibition, % at 6.7 µM; 320,000 compounds, 0.9% hits; AID 2235, 2010;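 active = inhibition above the mean inhibition of all tested compounds plus 3 SD, computed separately for each screening campaign, cut at about 15% in these data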
# Target sequence (P62136 whole entry, looked up): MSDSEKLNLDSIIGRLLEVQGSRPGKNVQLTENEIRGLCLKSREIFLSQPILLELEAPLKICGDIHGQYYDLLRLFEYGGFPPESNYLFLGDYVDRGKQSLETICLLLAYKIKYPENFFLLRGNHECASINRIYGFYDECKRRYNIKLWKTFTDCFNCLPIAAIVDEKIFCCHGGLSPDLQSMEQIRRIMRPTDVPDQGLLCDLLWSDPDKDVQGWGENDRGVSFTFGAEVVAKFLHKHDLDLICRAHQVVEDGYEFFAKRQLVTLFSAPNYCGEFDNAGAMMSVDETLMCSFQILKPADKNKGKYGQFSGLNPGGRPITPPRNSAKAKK
# PREPL inhibitor: PREPL enzyme inhibitors, primary screen, biochemical, fluorescence polarization; recombinant PREPL, fluorescence polarization activity-based probe; inhibition, % at 5.96 µM; 320,000 compounds, 0.68% hits; Prolyl endopeptidase-like (Homo sapiens), Q4J6C6; in the data active = inhibition above about 43%
# PP5 inh: PP5 phosphatase inhibitors, primary screen, biochemical, fluorescence | Serine/threonine-protein phosphatase 5 (Homo sapiens), P53041 | purified PP5c, OMFP substrate fluorescence | inhibition, % at 6.7 µM | 320,000 compounds, 0.18% hits | AID 1987, 2009;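 active = inhibition above the campaign's mean inhibition across all tested compounds plus 3 SD, cut at about 9.5% in these data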
# NadD inh: inhibitors of S. aureus NadD, primary screen, biochemical, colorimetric, uHTS. Nicotinate-nucleotide adenylyltransferase NadD (Staphylococcus aureus N315). purified NadD enzyme, colorimetric absorbance read-out. inhibition, % at 20 µM. 360,000 compounds, 0.78% hits. AID 602399, 2012; in the data active = inhibition above about 26%
# PP1 confirm: PP1 phosphatase inhibitors, confirmation, biochemical, fluorescence, OMFP substrate, triplicate | shares compounds with PP1 counter | purified PP1alpha | inhibition, % at 6.7 µM | 1,900 compounds, 52% hits | AID 2358, 2010;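 active = mean PP1 inhibition above a set limit taken from the earlier primary screen, cut at about 15% in these data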
# PP5 inh counter: PP5 phosphatase inhibition by PP1 hits, confirmation, counter-screen for PP1 inhibitor project, biochemical, fluorescence, triplicate; purified PP5c, OMFP fluorescence; 1,900 compounds, 4% hits; shares compounds with PP1 counter; AID 2360, 2010; inhibition, % at 6.7 µM;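 active = mean PP5 inhibition over triplicate wells above about 9.5% taken from the earlier PP1 screen, limit read from the data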
# Hits are given with their value; - = inactive; . = no result shown. Rows were chosen to be rich in hits. Some 2.4% of all compounds tested hit in one or more screens of this group.
SMILES,Rpn11 block,PP1 counter,PREPL inhibitor,PP5 inh,NadD inh,PP1 confirm,PP5 inh counter
COc1ccc(C2/C(=C(\O)c3ccc4c(c3)OCCO4)C(=O)C(=O)N2c2nc(C)c(C(C)=O)s2)cc1 (centres undefined),-,18.8,-,-,-,-,-
CN[C@@H](CO)C(=O)NC[C@H]1O[C@@H](n2cnc3c(=O)[nH]c(N)nc32)[C@H](O)[C@@H]1O,-,.,.,.,-,.,.
COc1ccc(CNc2cccnc2Cl)cc1,.,.,.,.,-,.,.
CCCC(=O)NC(c1ccc(Cl)cc1)c1ccc2cccnc2c1O (centres undefined),-,23,-,-,-,20,-
CCC(=O)N1Cc2cc(C(=O)Nc3nccs3)nc(-c3cccc(-c4ccccc4OC)c3)c2[C@@H]1CCO,.,.,.,.,-,.,.
O=[N+]([O-])c1cc(CN2CCCC2)c2cccnc2c1O,-,18.1,-,-,74.4,-,-
Cc1cc(C(=O)O)ccc1-c1ccc(/C=C2\NC(=O)N(Cc3ccccc3Cl)C2=O)o1,-,-,-,-,-,.,.
CCCCCOc1ccc(/C(C)=N/NC2=NCCN2)cc1,-,-,-,-,-,.,.
CCc1ccc(Nc2n[n+](-c3ccccc3)c(-c3c(Cl)cccc3Cl)s2)cc1,-,30.6,-,-,-,-,-
CCN(CC)C(=O)c1cc([N+](=O)[O-])cc2c1-c1ccc([N+](=O)[O-])cc1C2=C(C#N)C#N,-,-,-,-,-,.,.
CC(C)(C)c1cc(NCCCn2ccnc2)n2ncc(-c3ccccc3)c2n1,-,21,-,-,-,-,-
Cc1ccsc1/C=C/c1ccc2cccc(O)c2n1,-,21,-,-,-,19,-
O=C(c1cc(-c2ccc(Br)cc2)nc2ccccc12)N1CCC1,-,19.8,-,-,-,-,-
O=C1N/C(=N\N=C\c2cccnc2)SC1Cc1ccc(SC(F)F)cc1 (centres undefined),-,-,-,-,-,.,.
CC(Oc1cccc(Cl)c1)C(=O)Nc1nc(-c2ccccn2)cs1 (centres undefined),-,29.6,-,-,-,35.5,-
COc1ccc(CCNc2nc(-c3ccccn3)cs2)cc1OC,-,46.8,-,-,-,41.2,-
Cc1ccc(C(=O)Nc2nc(-c3ccccn3)cs2)s1,-,33.8,-,-,-,32.5,-
COc1ccc2[nH]cc(CCNC(=O)Cn3cc(C)c(=O)[nH]c3=O)c2c1,-,.,.,.,-,.,.
COc1ccc(Nc2nccc(-c3ccc(C#N)cc3)n2)cc1,-,20,-,-,-,-,-
CCc1ccc(Cn2ncc3c(C(=O)O)cc(C)nc32)cc1,-,.,.,.,-,.,.
CCCCC1=CC2=CC(=O)C(C)(O)C(=O)C2=CO1 (centres undefined),.,19,-,-,.,-,-
COc1ccc(C)cc1Nc1n[n+](-c2ccccc2)c(-c2c(Cl)cccc2Cl)s1,.,-,-,-,.,.,.
NC(=O)COC(=O)C1c2ccccc2Oc2ccccc21,-,-,-,-,-,.,.
Cc1ccc(NC(=O)CCC(=O)OCC(=O)c2ccc(-c3ccccc3)cc2)cc1,-,29,-,-,-,21,-
CCc1ccc(Nc2n[n+](-c3ccccc3)c(-c3ccc(OCc4ccccc4)cc3)s2)cc1,-,-,-,-,-,.,.
SMILES,Rpn11 block,PP1 counter,PREPL inhibitor,PP5 inh,NadD inh,PP1 confirm,PP5 inh counter
COC(=O)C1=C(C)N(Cc2ccccc2)C(=NCc2cccc(C(F)(F)F)c2)N[C@H]1c1cccc(F)c1,-,18,-,-,-,-,-
Cc1ccc(C)c(S(=O)(=O)N2CCN(C(=O)CSC(=S)N3CCCC3)CC2)c1,-,-,-,-,-,.,.
O=C1CCCc2oc3c(cc(NS(=O)(=O)c4ccc5c6c(cccc46)C(=O)N5)c4ccccc43)c21,-,19.6,-,-,-,-,-
Cc1nc(-c2ccccn2)nc(SCC(=O)c2ccc(F)cc2)c1Cl,-,27.2,-,-,-,40.8,-
OCCN1CCN(c2ncnc3c2sc2nc(N4CCOCC4)c4c(c23)CCC4)CC1,-,-,-,-,-,.,.
C=C(C)C(=O)Nc1cccc(C2=NOC3(C2)C[C@@H](C(N)=O)N(C(=O)C2(C)CC2)C3)c1 (some centres undefined),-,23.4,-,-,-,-,-
O=C(Nc1nnc(C2CC2)o1)c1ccc(S(=O)(=O)N2CCCCC2)cc1,-,20.1,-,-,-,-,-
O=C(NCCCN1CCCC1=O)c1sc2ccccc2c1Cl,-,-,-,-,-,.,.
O=C(/C=C/c1ccc(Cl)cc1)NC(=S)Nc1ccc(NC(=O)c2ccco2)cc1,-,21,-,-,-,24,-
COc1cccc(Cn2cnc3c(NS(=O)(=O)c4ccc(Cl)cc4Cl)c(C)c(C)cc32)c1,-,-,-,-,-,.,.
COc1ccc(CN2CCN(c3nc4ccccc4s3)CC2)cc1,-,.,.,.,-,.,.
C/C(CC(=O)Nc1ccc(Cl)c(C(F)(F)F)c1)=N\NC(=O)c1cc2ccccc2cc1O,-,19,-,-,36,-,-
O=S(=O)(c1cccs1)n1cccn1,-,-,-,-,-,.,.
COc1ccc(OC)c(/C=C/c2ccc3cccc(O)c3n2)c1,-,19,-,-,-,18,-
COc1ccc(C(=O)NCC(=O)Nc2ccc(-c3ccccc3)cc2)cc1,-,20,-,-,-,33,-
COc1ccc(CNc2nc(-c3cccnc3)nn2S(C)(=O)=O)cc1,-,-,-,-,-,.,.
COCCn1c(SCC(=O)Nc2cccc(F)c2)nc2c(c1=O)SCC2,-,-,-,-,-,.,.
Cc1ccc(N=Nc2c(N)[nH]n3c(=O)cc(C)nc23)cc1,-,-,-,-,-,.,.
Cc1ccc(N(Cc2ccccc2)C(=O)c2cc(S(=O)(=O)N3CCOCC3)ccc2Cl)cc1,-,-,-,-,-,.,.
CCc1c(C)sc2nc3c(C(=O)N4CCOCC4)cc(C(=O)c4cc(F)ccc4O)cn3c(=O)c12,-,-,-,-,-,.,.
